We go through 38 compounds from PubChem BioAssay (NCATS).

Each structure is given as a SMILES string. Results filed as inconclusive are left out. Where a call stands in place of a potency, no number is given. Active and inactive are the calls of the source. Calls come from the whole dose curve; as a rule, active = well fitted inhibition curve with a large enough effect; inconclusive = small, poorly fitted or top-dose-only effect; inactive = flat fitted curve, though single readings scatter.

The assay is described as follows: Cytometry Cell-Based qHTS for Inhibitors of the mTORC1 Signaling Pathway in MEF cells (AID 2668).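 Note: Tsc2-/- p53-/- mouse embryonic fibroblasts stably re-expressing wild-type Tsc2; percent cells positive for phospho-rpS6 Ser235/236 relative to propidium iodide stain.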 To be noted: mTORC1 pathway readout; series mostly up to 38.3 µM. The essentials:
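Phospho-rpS6 (Ser235/236) immunofluorescence over PI signal, scored as % positive cells using thresholds from 7.5 nM rapamycin and DMSO wells, after 24 h compound exposure of WT-Tsc2-rescued Tsc2-/-, p53-/- MEFs. PI cell count recorded for viability.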
In general terms: qHTS replaces the single test concentration by a dilution series.
`COc1cccc(C(=O)NCCN2CCN(c3ccc(Cl)cc3)CC2)c1`: the Potency result was “inactive”.
In the case of `O=C(O)[C@@H]1C[C@@H](C(=O)O)N1`, the Potency result was “inactive”.
Turning to `COc1cccc(OC)c1OCCNCC1COc2ccccc2O1` (stereo not drawn), the Potency entry was “inactive”.
Then `CCCn1c(=O)c2[nH]c(-c3ccc(OCC(=O)NCCN)cc3)nc2n(CCC)c1=O`, with “inactive”; and `O=c1[nH]c2cc([N+](=O)[O-])c([N+](=O)[O-])cc2[nH]c1=O`, with “inactive”; and `O=C1NC(O)=NC1(c1ccccc1)c1ccccc1`, with “inactive”.
As to `c1ccc(-c2ccccn2)nc1`, the Potency entry was “inactive”.
To `CC(=O)SCC[N+](C)(C)C` belongs “inactive”.
With `CC(C)NCC(O)COc1cccc2ccccc12` (stereo not drawn), the Potency result was “inactive”.
Then `O=C(O)/C=C/C(O)c1ccc(Cl)cc1` (stereo not drawn), with “inactive”; and `O=C(O)[C@@H]1C[C@H](C(=O)O)N1`, with “inactive”.
`Cc1ccc(C(=O)O[C@H](C(=O)O)[C@@H](OC(=O)c2ccc(C)cc2)C(=O)O)cc1` (tested in a mixture with another compound): the Potency result is “inactive”.
On to `CN1C2CCC1CC(OC(=O)C(O)c1ccccc1)C2` (stereo not drawn), for which the Potency entry is “inactive”.
With `C[N+](C)(CCCCCC[N+](C)(C)CCCN1C(=O)c2cccc3cccc(c23)C1=O)CCCN1C(=O)c2cccc3cccc(c23)C1=O`, the Potency result was “inactive”.
To `N[C@@H](CC(=O)O)C(=O)O` belongs “inactive”; to `CC(C)NC[C@H](O)COc1cccc2[nH]ccc12`, “inactive”.
Then `O=C(O)c1cc(=O)c2c(Cl)cc(Cl)cc2[nH]1`, with “inactive”; and `COc1ccccc1CNCCCCCCNCCCCCCCCNCCCCCCNCc1ccccc1OC`, with “inactive”.
To `O=C(O)CC1CCCc2ccccc2C1O` (stereo not drawn) belongs “inactive”; to `NC(N)=NC(=O)c1nc(Cl)c(N2CCCCCC2)nc1N`, “inactive”.
Regarding `COc1cc(C(O)CO)ccc1OS(=O)(=O)O` (stereo not drawn), the Potency result is “inactive”.
To `Cc1ccc(O)c(N=Nc2ccccc2)n1` belongs “inactive”; to `CC1(C)CCC=[N+]1[O-]`, “inactive”; to `Oc1cc2c(cc1O)CN(C(=S)NCCc1ccc(Cl)cc1)CCC2`, “inactive”.
Then `O=c1[nH]c2cc(Cl)c(Cl)cc2[nH]c1=O`, with “inactive”; and `NC(=O)C(=O)O`, with “inactive”; and `CN1CCc2cc(NC(=O)Nc3cccnc3)ccc21`, with “inactive”.
With `CCCCN1CCC(n2c(=O)[nH]c3ccccc32)CC1`, the Potency entry was “inactive”.
Then `CC1CN(S(=O)(=O)c2cccc3cnccc23)CCN1` (stereo not drawn), with “inactive”; and `Oc1ccc(C2CNCc3sccc32)cc1O` (stereo not drawn), with “inactive”.
As for `O=C(Nc1cccc(C(=O)Nc2ccc(S(=O)(=O)O)c3cc(S(=O)(=O)O)cc(S(=O)(=O)O)c23)c1)Nc1cccc(C(=O)Nc2ccc(S(=O)(=O)O)c3cc(S(=O)(=O)O)cc(S(=O)(=O)O)c23)c1`, the Potency entry was “inactive”.
Then `COc1ccc(/C=C/C(=O)Nc2ccccc2C(=O)O)cc1OC`, with “inactive”.
To `O=C(O)CNC(=O)C(CS)Cc1ccccc1` (stereo not drawn) belongs “inactive”.
To `CN(C)C(N)=NCCC[C@H](N)C(=O)O` belongs “inactive”.
As to `C=CC(N)CCC(=O)O` (stereo not drawn), the Potency result is “inactive”.
Regarding `NCCNC(=O)c1ncsc1-c1cccc(F)c1`, the Potency result was “inactive”.
To `NCCCCC(=O)O` belongs “inactive”; to `NCCCCCCCCCCN`, “inactive”.
